Compound activity as filed in PubChem BioAssay.
CRE Fsk mod – Cell signaling CRE-BLA (Fsk stim). 71,000 compounds, 2.5% hits. Potency, µM (doses to about 38.2 µM), for inactives: at the top dose activity change, negative = inhibition, actives largely listed as activators. CHO CRE-bla reporter (cAMP response element driving beta-lactamase), forskolin EC10, beta-lactamase ratio. AID 662, 2007; active = well fitted activation curve with a large enough effect in the signal ratio, with a control signal flat, not every such curve was filed as active; inconclusive = small, poorly fitted or top-dose-only effect, or effect the other way, or a change in a side signal; the % refers to the signal ratio; note: potency is the fitted concentration of half-maximal effect; % of control where 0% means no effect
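Beta-lactamase reporter under a cAMP responsive element in CHO cells; compounds tested in titration series against EC10 NKH 477, 3 h at 37 °C. Read-out: CCF4 FRET ratio 460nm/530nm (excitation 405nm) giving %Activity, fitted to AC50.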
A350 autofl – qHTS Assay for Spectroscopic Profiling in A350 Spectral Region; max dye-equivalent concentration, M; Compound autofluorescence, 340/450 nm, Alexa 350 dye-equivalents; active compounds read high; 59,000 compounds, 11% hits; AID 590, 2007; in the data active = max dye-equivalent concentration above about 10 nM; inconclusive = mostly about 1.1 nM to 9.6 nM
HADH2 inhib – qHTS Assay for Inhibitors of HADH2 (Hydroxyacyl-Coenzyme A Dehydrogenase, Type II) | 3-hydroxyacyl-CoA dehydrogenase type-2 (Homo sapiens), Q99714 | recombinant HADH2, NADH fluorescence, beta-hydroxybutyryl-CoA | Potency, µM (doses to about 57.1 µM), for the others: at the top dose activity change, negative = inhibition, usual class: inhibitors | 73,000 compounds, 3.4% hits | AID 886, 2007; note: potency is the fitted concentration of half-maximal effect; % is set by controls: 0 for no effect and ±100 for the full control effect; nearly all actives have a fitted effect of over 60% in size
Target sequence (Q99714 whole entry, looked up, one chain of several): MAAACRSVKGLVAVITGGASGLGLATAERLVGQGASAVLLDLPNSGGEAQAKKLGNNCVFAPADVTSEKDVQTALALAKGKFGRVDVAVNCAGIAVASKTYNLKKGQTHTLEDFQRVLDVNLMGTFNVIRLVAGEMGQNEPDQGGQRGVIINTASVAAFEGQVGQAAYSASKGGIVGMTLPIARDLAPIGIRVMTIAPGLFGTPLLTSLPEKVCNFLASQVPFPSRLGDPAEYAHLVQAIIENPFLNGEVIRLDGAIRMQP
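NADH fluorescence (ex 360/em 450 nm) read every 30 s for 4 min; activity taken as last-minus-first time point difference. Enzyme 20 nM, NAD+ 1 mM, beta-hydroxybutyryl-CoA 90 uM, pH 9.0 Tris buffer.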
4-MU autofl – qHTS Assay for Spectroscopic Profiling in 4-MU Spectral Region | compound autofluorescence, 340/450 nm, 4-MU equivalents; active compounds read high | max dye-equivalent concentration, M | 59,000 compounds, 11% hits | AID 589, 2007; in the data active = max dye-equivalent concentration above about 10 nM; inconclusive = mostly about 1.1 nM to 9.6 nM
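Intrinsic fluorescence at 340/450 nm (ex/em) was read after 15 min at room temperature in pH 8.0, 100 mM Tris. Each compound concentration expressed as 4-MU-equivalent concentration from a six-point 4-MU standard series on each plate.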
HSD17B inhib – qHTS Assay for Inhibitors of HSD17B4, hydroxysteroid (17-beta) dehydrogenase 4 | Potency, µM (series often up to 57.1 µM), for inactives: top-dose activity change, negative = inhibition, hits mostly inhibitors | 3-hydroxyacyl-CoA dehydrogenase type-2 (Homo sapiens), Q99714 | recombinant HSD17B10, NADH fluorescence kinetic | 75,000 compounds, 7.6% hits;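 note: the protocol describes HADH2 (HSD17B10) and not the HSD17B4 of the title; potency is the fitted concentration of half-maximal effect; % is set by controls: 0 for no effect and ±100 for the full control effect; nearly all actives have a fitted effect of over 70% in size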
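Enzyme plus compound, 15 min room temperature; substrate mix added (NAD+ 1 mM, beta-hydroxybutyryl-CoA 90 uM final); plates read kinetically for NADH fluorescence. HADH2 was His-tagged, E. coli-derived, 20 nM.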
AID923 – qHTS Assay for Allosteric/Competitive Inhibitors of Caspase-1: Spectroscopic Profiling in AFC Spectral Region. Potency, µM (series often up to 57.5 µM), for inactives: at the highest dose fluorescence increase, actives largely listed as activators. compound fluorescence, AFC spectral region (405/520 nm). 75,000 compounds, 1.1% hits. AID 923, 2007; note: potency is the fitted concentration of half-maximal effect; 0% is about no effect
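Titrations up to 57 uM read every 20 sec for 3 min (405/520 nm) with 50 nM caspase 1 and 5 uM Ac-WEHD-AFC, pH 7.5 HEPES buffer. Fluorescence-vs-time intercept gave baseline, scaled against on-plate AFC standard.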
An asterisk follows results filed as active; i = inactive; ? = inconclusive; nt = not tested or not shown; [ ] = remark or other dose. This is a sample that favours compounds with a hit; in the whole collection about 14% have one here. Unless noted, calls come from the whole dose curve; as a rule, active = well fitted curve in the direction sought with a large enough effect; inconclusive = small, poorly fitted or top-dose-only effect, or another doubt; inactive = no such curve, though single readings can be large; an effect the other way counts as inactive or inconclusive.

SMILES	CRE Fsk mod	A350 autofl	HADH2 inhib	4-MU autofl	HSD17B inhib	AID923
Cc1cc(C)c(NC(=O)OCCN2CCOCC2)c(C)c1	nt	1e-07M*	nt	8.8e-08M*	nt	nt
CCc1ccc2[nH]c(=O)c(CN(Cc3ccco3)S(=O)(=O)c3ccc4c(c3)OCCO4)cc2c1	-9%	?	47%	?	-15%	2%
CC(=O)Oc1cc(C(F)(F)F)ccc1C(=O)O	1%[17.1 µM]	i	-22%[25.6 µM]	i	13µM*	-1%[25.7 µM]
O=C(c1ccco1)n1nc(-c2ccccc2)nc1NCc1ccco1	-4%	3.6e-08M*	-8%	1.1e-08M*	474%	-2%
O=C(NCCCN1CCCCC1)c1ccc2c(=O)n(CCc3ccccc3)c(=O)[nH]c2c1	-1%	2.8e-08M*	47%	2.9e-08M*	13µM*	2%
O=C(CN1C(=O)c2ccccc2C1=O)N1CCN(c2ccccn2)CC1	4%	i	30%	i	353%	-2%
O=C(NCc1ccccn1)c1ccc2ccccc2n1	8%	nt	11%	nt	4%	-1%
Cc1cc(C(=O)N2CCN(C(=O)C3CCCO3)CC2)no1 (stereo unspecified)	-4%	i	6%	i	10%	-2%
CCN1CCc2c(C#N)c(N3CCCCC3)nc(NCc3ccccc3)c2C1	nt	5e-08M*	nt	4.4e-08M*	nt	nt
CN(C)c1ccc(C(=O)Nc2nc3c(s2)CCCC3)cc1	-7%	nt	25µM*	nt	?	1%
COc1ccc(S(=O)(=O)N(CC(=O)NCc2ccco2)C2CCCCC2)cc1OC	-6%	i	-2%	i	3%	1%
CC(=O)N1C2(C=CC1(C)C(=O)NCc1ccccn1)CCCCC2 (stereo unspecified)	5%	nt	4%	nt	-26%	5%
COCCNc1ncncc1-c1ccccc1OC	-17%	i	-21%	i	-9%	1%
O=C1C(SCCO)=C(SCCO)C(=O)c2ccccc21	?	i	?	i	13µM*	13%
COc1ccc2nc(SCc3nc(N)nc(Nc4ccccc4)n3)[nH]c2c1	2µM*	nt	-8%	nt	-4%	1%
Cc1ccc(NC(=O)CSc2nnc(-c3ccc(S(=O)(=O)N4CCOCC4)cc3)n2C)cc1	11%	i	24%	i	10%	0%
C[C@@]1(C(NC(=O)c2ccc(-c3ccccc3)cc2)c2ccc(Cl)cc2)C[C@H]1C1CCCCC1 (stereo partly specified)	2%	nt	8%	nt	-1%	1%
COc1ccccc1C(=O)n1nc(-c2ccccc2)nc1NCc1ccco1	-17%	i	1%	i	30%	0%
COc1ccc(C(c2c(O)ccc3ccccc23)N2CCOCC2)c(OC)c1 (stereo unspecified)	?	?	?	?	25µM*	2%
COc1cc2c(cc1OC)-c1cc(=Nc3c(C)cc(C)cc3C)n(C)c(=O)n1CC2	2.5µM*	i	4%	i	-7%	2%
N#CC1=C(O)C(c2ccccc2)n2c1nc(=O)c1ccccc12 (stereo unspecified)	?	3.1e-07M*	-1%	2.2e-07M*	32µM*	0%
COc1ccc(OC)c(S(=O)(=O)Nc2ccc(O)c(Sc3ncn[nH]3)c2)c1	2%	i	5µM*	i	?	1%
CC1(C)NC(=O)N(CC(O)Cn2nnc3ccccc32)C1=O (stereo unspecified)	nt	3.4e-06M*	nt	3.1e-06M*	nt	nt
CC1CN(C(c2ccco2)c2sc3ncnn3c2O)CC(C)O1 (stereo unspecified)	-2%	nt	?	nt	25µM*	-2%
COc1cc(-c2noc(CCCC(=O)NCc3ccco3)n2)cc(OC)c1OC	?	1.3e-08M*	15%	?	-7%	-1%
O=C(CCCn1c(SCC(=O)NC2CCCCC2)nc2ccccc2c1=O)NCC1CCCO1 (stereo unspecified)	-15%	1.1e-08M*	11%	?	16%	1%
